APOBEC3G inh: APOBEC3G (human) deaminase inhibition. Q9HC16. recombinant A3G, ssDNA deamination FAM/TAMRA fluorescence. inhibition, % at 20 µM. 0.28% of 330,000 active. AID 493012;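 active = inhibition of at least 40% at 20 µM, with no more than 30% in the related APOBEC3A deaminase screen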;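 also: plate controls were DMSO wells with A3G for no effect and wells lacking A3G enzyme for full effect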
PfM18AAP inh-1: blocks P. falciparum M18 aspartyl aminopeptidase; inhibition, % at 7.35 µM; 1.2% of 290,000 active; AID 1822; recombinant PfM18AAP, H-Glu-NHMec fluorogenic cleavage;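 active = inhibition above the campaign mean inhibition over all tested compounds plus 3 SD, cut at about 28% in these data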;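 also: 0% = plate median of test compound wells and 100% = 2 mM ZnCl2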
ALR H2O2 inh: human ALR oxidase inhibition via reduced H2O2; purified ALR, DTT oxidation, H2O2 HRP-luminol luminescence; inhibition, % (no concentration beside the values); 3.8% of 290,000 active;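 active = mean replicate inhibition above about 79%, with every replicate also reaching it, limit read from the data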
Yeast superoxide: caloric restriction mimetics inhibiting age-related superoxide in yeast | 0.18% of 330,000 active | superoxide response (% of plate mean), % at 10 µM | S. cerevisiae aged cells, superoxide DHE fluorescence; hits give low values;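 active = superoxide response under a set limit, about three screen SD below normal, cut at about 65% in these data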;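 also: yeast aged for seven days with compound at 30 °C before DHE staining; 100% = average MFI of all compound-treated wells on the plate with controls excluded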
APOBEC3A inh: blocks human APOBEC3A ssDNA deamination; P31941; recombinant A3A, FAM/TAMRA ssDNA deamination fluorescence; inhibition, % at 20 µM; 0.41% of 330,000 active; AID 493011;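 active = at least 40% inhibition at 20 µM here, with at most 30% in a related deaminase screen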;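 also: plate controls were A3A with DMSO for no effect and wells lacking A3A enzyme for full effect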
CendR NRP1 mod: NRP-1/CendR interaction modulation. O14786. FAM-RPARPAR peptide binding to NRP-1, fluorescence polarization. inhibition, % at 25 µM. 0.85% of 360,000 active;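 active = inhibition or corrected inhibition above about 18%, plus a signal ratio from 0.5 to 1.5, limit read from the data, passing the limit was not always enough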
PfM18AAP inh-2: confirmation of Plasmodium falciparum M18 aspartyl aminopeptidase inhibitors | recombinant PfM18AAP, H-Glu-NHMec fluorogenic cleavage | AID 2170 | shares compounds with PfM18AAP inh-1 | inhibition, % at 7.35 µM | 28% of 2,400 active;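 active = mean inhibition over replicate wells above the hit cutoff set for the earlier primary screen, cut at about 29% in these data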;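 also: 0% = median of test compound wells and 100% = 2 mM ZnCl2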
CTSL1 counter: counter-screen for PFM18AAP inhibitors: confirmation of human cathepsin L inhibitors; shares compounds with PfM18AAP inh-1; purified cathepsin L1, Z-Leu-Arg-MCA fluorescence; inhibition, % at 5.96 µM; 2,400 tested, under 10 active; AID 2178;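 active = average inhibition across replicates above the hit cutoff set in the earlier primary screen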;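 also: 0% = median of test compound wells and 100% = Z-Phe-Ala-diazomethylketone 1 µM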
Target sequence (P07711 whole entry, looked up): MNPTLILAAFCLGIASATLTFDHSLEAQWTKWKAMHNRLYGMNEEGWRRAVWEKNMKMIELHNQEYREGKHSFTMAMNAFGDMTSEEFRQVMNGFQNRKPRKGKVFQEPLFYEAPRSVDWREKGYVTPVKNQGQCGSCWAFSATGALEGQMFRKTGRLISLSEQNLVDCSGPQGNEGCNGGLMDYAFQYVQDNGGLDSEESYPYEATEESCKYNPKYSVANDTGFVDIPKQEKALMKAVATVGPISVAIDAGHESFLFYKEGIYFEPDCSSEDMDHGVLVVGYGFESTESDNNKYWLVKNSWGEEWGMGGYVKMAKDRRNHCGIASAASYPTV
Superoxide pick: yeast aging superoxide inhibition, cherry pick confirmation; S. cerevisiae aging, superoxide DHE fluorescence; hits give low values; shares compounds with Yeast superoxide; superoxide response (% of plate), % at 10 µM; 1% of 850 active; AID 434994;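 active = superoxide signal below 65% of the plate average of sample wells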;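 also: cells aged with compound for 7 days at 30 degrees C before staining; 100% equals mean DHE fluorescence of all compound wells on the plate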
DHE fluor count: compound alters DHE oxidation or fluorescence in yeast | shares compounds with Yeast superoxide | S. cerevisiae BY4741, flow cytometry; hits give low values | fluorescence response, % at 10 µM | 850 tested, under 10 active;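 active = fluorescence response below 15%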;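 also: percent of the mean fluorescence averaged over all compound wells on the plate; lower means stronger quenching of DHE signal or ROS scavenging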
The depositor's hits bear a star; x = no result given. This is a sample that favours compounds with a hit; in the whole collection about 5.2% have one here.

SMILES	APOBEC3G inh	PfM18AAP inh-1	ALR H2O2 inh	Yeast superoxide	APOBEC3A inh	CendR NRP1 mod	Superoxide pick	DHE fluor count	others
Nc1cc(C(=O)Nc2ccc(Cl)cc2)ccc1N1CC2CC(C1)c1cccc(=O)n1C2 (stereo unspecified)	-6	15	-6	117	-3	-3	x	x
Cn1cc2c([N+](=O)[O-])cc([N+](=O)[O-])cc2n1	x	-3	x	x	x	x	x	x
CN1CCc2cc3c(c4c2C1Cc1ccccc1-4)OCO3 (stereo unspecified)	11	50*	22	109	14	51*	x	x	PfM18AAP inh-2=5;CTSL1 counter=46*
O=[N+]([O-])c1ccc(C(c2ccc([N+](=O)[O-])cc2)c2ccc([N+](=O)[O-])cc2)cc1	x	x	x	x	x	4	x	x
COc1cc(/C=N/NC(=O)CN2CC(c3ccccc3)CC2=O)ccc1OC(=O)N(C)C (stereo unspecified)	-2	-1	0	103	-3	-13	x	x
C[C@]12CCC3C(CC[C@H]4C[C@@H](O)CC[C@]34C)C1C[C@H](Br)[C@@H]2O (stereo partly specified)	14	x	-1	73	-1	1	108	112
Fc1cccc(F)c1CN1CCN(c2ccc(Cl)cc2)CC1	-3	-11	16	38*	-1	9	99	91
O=C1NCN(c2ccccc2)C12CCN(C(c1cc3ccccc3o1)c1nnnn1-c1ccc3c(c1)OCCO3)CC2 (stereo unspecified)	x	x	x	x	x	4	x	x
C[C@]12CCC3C(CC[C@H]4C[C@H](O)CC[C@]34C)C1C[C@@H](CCCCl)[C@@H]2O (stereo partly specified)	-6	x	-2	58*	-1	1	69	98
OCC[n+]1c2ccccc2nc2ccc(N3CCOCC3)cc21	5	-3	-19	43*	-14	14	66	91
O=C(Cc1cccs1)N1CCC2(CC1)OCCO2	-4	-5	-3	97	-2	-17	x	x
O=C1CCCN1c1ccc(S(=O)(=O)O)cc1 (tested in a mixture with another compound)	-10	80*	0	100	-4	10	x	x	PfM18AAP inh-2=79*;CTSL1 counter=-4
CC(=O)O[C@H]1CCC2C3CC[C@H]4[C@@H](O)[C@H](O)CC[C@]4(C)C3CC[C@@]21C (stereo partly specified)	x	x	x	x	x	-8	104	92
C[C@]12CCC3C(CC[C@H]4C[C@H](N)CC[C@]34C)C1CC[C@H]2O (stereo partly specified)	-8	-4	-40	113	-3	5	103	96
O=c1[nH]c(O)c(C=Nc2ccc(F)c(Cl)c2)c(=O)[nH]1	-8	-5	-8	60*	-5	-11	104	93
N#Cc1c(/N=C/c2ccc(O)cc2O)sc2c1C1CCN2CC1	-22	40*	4	113	-9	-123	x	x	PfM18AAP inh-2=12;CTSL1 counter=7
COCCCn1c(N)c(C(=O)Nc2sc3c(c2C(=O)OC)CCCC3)c2nc3ccccc3nc21	-4	-7	-45	106	-4	-61	x	x
Cc1cc(Cl)nc(N)n1	-6	-1	1	51*	-5	-10	99	88
CC(=O)O[C@@H]1CC[C@]2(C)C3CC[C@@]4(C)C(C[C@@H](O)[C@@H]4O)C3[C@@H](OC(C)=O)C[C@H]2C1 (stereo partly specified)	8	x	0	104	0	-14	110	112
C/C(=N\N1CCCCC1)c1c(O)[nH]c(=O)[nH]c1=O	-8	0	1	105	-1	0	x	x
CCN(CC)c1ccc(N=Cc2c(O)n(CCC3=CCCCC3)c(=O)[nH]c2=O)cc1	-6	13	-13	108	-4	137	x	x
C[C@]12CCC3C(CC[C@H]4CC(=O)CC[C@]34C)C1CCC2=O (stereo partly specified)	-11	x	1	71	-2	-13	x	x

Assay outcomes from PubChem.
